FBW7 act: human FBW7 E3 ligase activation, primary screen | AlphaScreen FBW7–phospho-cyclin E peptide binding, activator screen | AID 1259310 | 650,000 tested, 0.13% active | normalized activity (activation), % at 26.1 µM; in the data active = normalized activity above about 1.9%;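 also: purified mutant Fbw7 with reduced substrate affinity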
TEAD-YAP block: TEAD-YAP interaction inhibition; 640,000 tested, 1.4% active; HEK-TIYL cells, TEAD-Gal4/YAP UAS-luciferase luminescence; inhibition, % at 9.12 µM; AID 1259422; in the data active = inhibition above about 32%;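 also: 0% = median of test compound wells and 100% = reference inhibitor wells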
GPR151 ag: activates the human receptor GPR151; PathHunter beta-arrestin GPR151 cells, luminescence; activation, % at 11.2 µM; 650,000 tested, 1% active; AID 1508602; in the data active = activation above about 4.9%;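 also: 0% = median of compound wells and 100% = cells with positive control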
MITF primary: blocks human microphthalmia-associated transcription factor | O75030 | AlphaScreen MITF homodimerization, bead proximity signal | inhibition, % at 2.6 µM | 650,000 tested, 0.91% active | AID 1259374; in the data active = inhibition above about 50%;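 also: 0% = vehicle wells with protein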
Target sequence (O75030 whole entry, looked up): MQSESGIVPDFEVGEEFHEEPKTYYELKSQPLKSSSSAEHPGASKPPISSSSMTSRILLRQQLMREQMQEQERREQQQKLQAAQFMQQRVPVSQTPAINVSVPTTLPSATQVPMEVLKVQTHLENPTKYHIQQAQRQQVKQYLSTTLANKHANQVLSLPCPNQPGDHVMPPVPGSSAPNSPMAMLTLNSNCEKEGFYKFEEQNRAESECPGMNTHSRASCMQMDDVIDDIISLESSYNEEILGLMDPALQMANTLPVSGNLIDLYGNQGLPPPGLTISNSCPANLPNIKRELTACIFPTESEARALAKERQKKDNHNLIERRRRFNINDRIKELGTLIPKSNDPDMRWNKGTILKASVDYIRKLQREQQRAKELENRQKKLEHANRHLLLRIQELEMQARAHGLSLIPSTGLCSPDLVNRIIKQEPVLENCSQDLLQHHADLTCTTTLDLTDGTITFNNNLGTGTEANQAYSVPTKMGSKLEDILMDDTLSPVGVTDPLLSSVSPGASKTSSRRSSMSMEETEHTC
* hit, by the source's call. This is a sample that favours compounds with a hit; in the whole collection about 3.5% have one here.

SMILES	FBW7 act	TEAD-YAP block	GPR151 ag	MITF primary
O=C(c1ccccc1F)N1CCCC(c2nc(N3CCOCC3)ncc2-c2ccncc2)C1 (stereo not given)	0.0	56.4*	0.7	-4.0
Oc1ccc(/C=N/NC(=S)N2CCOCC2)cc1	-0.2	50.4*	-3.0	12.6
COc1cc([N+](=O)[O-])c2ncccc2c1	-2.2	15.6	-1.0	69.8*
Cc1nc2ccc(-c3cnn(-c4cccc(N5CCOCC5)c4)c3)cc2c(=O)n1C	-0.3	87.1*	0.1	7.5
c1ccc(-c2ccn[nH]2)c(Nc2ccnc(Nc3ccc(N4CCOCC4)cc3)c2)c1	-0.6	38.2*	0.3	8.4
O=C(Nc1cccc(O)c1)c1cc(-c2ccc(F)cc2)on1	-0.1	88.5*	-2.5	-20.8
Cc1cc(NC(=O)CSc2nc3ccccc3c(=O)n2C2CCCC2)no1	-0.1	50.0*	1.8	5.5
Oc1ccc2nc(-c3ccccc3)oc2c1	0.8	70.5*	-6.0	5.1
Clc1ccc(Nc2nccn3c(-c4ccoc4)cnc23)cc1	-0.7	39.6*	-2.7	12.1
O=C(CSc1ncccc1C(=O)O)Nc1ccc2c(c1)OCCO2	0.0	62.6*	-0.2	-0.8
Cc1nc2sc(C(c3ccc([N+](=O)[O-])cc3)N3CCCC(C)C3)c(O)n2n1 (stereo not given)	-0.3	4.7	1.7	-10.4
CCOc1ccc(-c2cc(C(=O)N/N=C(\C)c3cccs3)[nH]n2)cc1	0.3	60.1*	-1.0	9.9
O=C1c2ccccc2C(=O)c2c(NCCCN(CCO)CCO)cccc21	-0.6	41.0*	0.6	15.3
COc1ccccc1/C=N/N=C1/NC(=O)C(CC(=O)Nc2ccc(Cl)cc2)S1 (stereo not given)	-0.2	2.9	0.8	-1.9
CC(=O)Nc1ccccc1NC(=O)C/C(C)=N/NC(=O)c1ccncc1	0.1	-5.2	0.6	6.1
Cc1ccc(C(=O)c2cc([N+](=O)[O-])ccc2N2CCOCC2)cc1	0.1	8.6	-0.2	9.7
CC(C)SC1=NSC2=NC(=O)/C(=C\c3ccc([N+](=O)[O-])o3)C(=N)N21	0.2	-2.9	-0.5	72.0*
OC1CCN(Cc2ccc3c(c2)OCO3)CC1	0.0	0.9	-0.7	35.4
C[C@H]1O[C@@H](O[C@H]2[C@@H](O)C[C@H](O[C@H]3[C@@H](O)C[C@H](O[C@H]4CC[C@]5(C)C6CC[C@]7(C)[C@@H](C8=CC(=O)OC8)CC[C@]7(O)C6CC[C@@H]5C4)O[C@@H]3C)O[C@@H]2C)C[C@H](O)[C@@H]1O (stereo not given in full)	0.3	99.5*	4.3	24.0
O=C(NCc1ccc2c(c1)OCO2)c1ccc2c(=O)n(-c3ccc(F)cc3)c(=S)[nH]c2c1	0.2	-4.4	-0.7	10.0
O=C(COc1ccccc1)N1c2ccccc2Sc2ccccc21	0.1	61.7*	0.1	-7.9
Oc1ccccc1/C=N\Nc1nc2ccccc2o1	-0.2	51.6*	-2.7	22.2
CC(=O)Nc1ccc(Nc2ccnc(Nc3ccncn3)n2)cc1	0.1	-16.2	3.9	9.8
O=C(c1cccnc1)N1CCN(Cc2ccccc2)CC1	-0.1	8.8	0.8	47.3
Cn1ccc(C(=O)Nc2nc3c(s2)CCCC3)n1	0.8	46.4*	-10.1	25.8
SMILES	FBW7 act	TEAD-YAP block	GPR151 ag	MITF primary
Cc1ccc(S(=O)(=O)N2CCOCC2)cc1C(=O)Oc1ccc([N+](=O)[O-])cc1	-0.2	-0.8	1.2	-3.3
CC(=O)Nc1ccc(Nc2ccnc(Nc3ccc(C(F)(F)F)cc3)n2)cc1	0.0	59.8*	-0.3	11.4
CNc1nc(-c2ccc3c(c2)CCN3C(=O)C2CC2)c(C)s1	0.2	5.4	1.3	-2.9
Cc1cc(Nc2ccc3c(c2)OCO3)nc(Nc2nccc3ccccc23)n1	-0.2	34.8*	0.0	2.4
CCOC(=O)c1ccc(N=Cc2c(O)n(-c3cccc(OC)c3)c(=O)[nH]c2=O)cc1	0.0	-3.6	1.1	-2.0
CC(C)(C)C(=O)Nc1ccc(C(=O)/C=C/c2ccco2)cc1	0.1	37.4*	-0.3	-1.6
CCc1ccccc1NC(=O)c1ccc(N2CCCC2)c([N+](=O)[O-])c1	-0.1	-11.1	0.2	7.8
Clc1ccc(-c2cnn3c(NCCc4ccccn4)ccnc23)cc1	-0.2	-52.1	0.9	12.7
O=C(Nc1ccc(Br)cc1F)C1CC1	-0.1	-0.2	1.6	0.3
CCCCC(=O)NC(c1ccc(N(C)C)cc1)c1ccc2cccnc2c1O (stereo not given)	-2.0	75.1*	-0.8	21.8
O=C1C(C=Nc2ccc3c(c2)CCC3)=C(O)c2ccccc21	-0.1	48.6*	0.4	2.1
O=S(=O)(NCC1CCCN(Cc2ccccn2)C1)c1cccc2cccnc12 (stereo not given)	-0.2	-1.1	-2.2	3.2
Cc1ccc(C(=O)NCCn2cc(SCC(=O)NCC3CCCO3)c3ccccc32)cc1C (stereo not given)	-0.3	32.7*	0.8	3.8
CCOC(=O)C1CCN(c2c(NCc3ccc(F)cc3)c(=O)c2=O)CC1	0.1	64.3*	-1.7	12.2
CCS(=O)(=O)c1ncc(Cl)c(C(=O)Nc2ccc(Cl)cc2)n1	-0.1	28.4	-2.4	-5.3
CCOC(=O)C1CCN(c2c(NCc3ccc(Cl)cc3)c(=O)c2=O)CC1	-0.1	66.6*	-0.6	0.7
Nc1nonc1-c1nc2ccccc2n1CC(=O)N/N=C/c1ccncc1	0.1	53.2*	1.0	-0.5
COc1cc(Nc2nc(Nc3ccc(NC(C)=O)cc3)c3ncn(-c4ccccc4)c3n2)cc(OC)c1OC	0.1	39.0*	-1.6	-8.6
Cn1c(=O)cc(N2CCN(c3ccc(F)cc3)CC2)[nH]c1=O	0.0	1.2	4.7	-13.8
CN1CCN(C(=O)c2ccc(N3CC4CC(C3)c3cccc(=O)n3C4)c(NC(=O)c3ccc(F)cc3)c2)CC1 (stereo not given)	-0.1	-6.1	0.0	0.6
CCCN1C(=O)C(O)(CC(=O)c2ccc([N+](=O)[O-])cc2)c2cc(Br)ccc21 (stereo not given)	0.0	50.0*	-0.2	9.7
Cn1c(=O)cc(N2CCN(c3cccc(Cl)c3)CC2)[nH]c1=O	-0.1	37.8*	-0.6	-5.1
O=C(NC1=NC2CS(=O)(=O)CC2S1)c1ccccc1 (stereo not given)	0.1	-1.2	-1.0	15.3
Cc1nnc(N/N=C/c2ccccc2C(F)(F)F)[nH]c1=O	0.3	3.8	-2.7	19.5
O=C(CSc1nnc(-c2ccc(F)cc2)c(-c2ccc(F)cc2)n1)Nc1ccc(Br)cc1	0.2	4.3	-1.7	-5.8
SMILES	FBW7 act	TEAD-YAP block	GPR151 ag	MITF primary
CCC(CC)NC(=O)c1ccc(OC(C)=O)cc1	0.0	-2.2	-0.9	0.6
COc1cccc(-c2nnc3sc(CN4CCCCC4)cn23)c1	-0.1	48.5*	-0.7	0.0
CC(C)(c1ccccc1)c1ccc(OCCCNCCN)cc1	-0.1	8.7	1.0	-1.7
c1cc(OCCN2CCOCC2)ncc1-c1ccc2c(c1)OCO2	-0.5	-33.2	-0.4	5.3
O=C(O)CCCc1nc(-c2ccccc2Cl)no1	0.0	-1.0	1.4	23.8
CC(C)C(=O)NC(c1ccc(N(C)C)cc1)c1ccc2cccnc2c1O (stereo not given)	-1.9	83.5*	-0.3	30.8
O=C(CSc1nc2ccc(C(F)(F)F)cc2s1)Nc1nccs1	-0.1	3.6	1.3	-10.3

Bioassay records: PubChem BioAssay, The Scripps Research Institute Molecular Screening Center
